The list is not random: actives were taken first. Their share in the collection is about 3.4%.
TEAD-YAP inh – TEAD-YAP interaction inhibition. 640,000 tested, 1.4% active. inhibition, % at 9.12 µM. HEK-TIYL cells, TEAD-Gal4/YAP UAS-luciferase luminescence; in the data active = inhibition above about 32%
GPR151 ag – activates the human receptor GPR151. 650,000 tested, 1% active. Q8TDV0. AID 1508602. PathHunter beta-arrestin GPR151 cells, luminescence. activation, % at 11.2 µM; in the data active = activation above about 4.9%
FBW7 act – activators of human E3 ligase FBW7; Q969H0; AlphaScreen FBW7–phospho-cyclin E peptide binding, activator screen; normalized activity (activation), % at 26.1 µM; 650,000 tested, 0.13% active; AID 1259310; in the data active = normalized activity above about 1.9%;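 note: purified mutant Fbw7 with reduced substrate affinity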
MITF inh – inhibitors of human MITF | 650,000 tested, 0.91% active | inhibition, % at 2.6 µM | O75030 | AlphaScreen MITF homodimerization, bead proximity signal; in the data active = inhibition above about 50%
Target sequence (O75030 whole entry, looked up): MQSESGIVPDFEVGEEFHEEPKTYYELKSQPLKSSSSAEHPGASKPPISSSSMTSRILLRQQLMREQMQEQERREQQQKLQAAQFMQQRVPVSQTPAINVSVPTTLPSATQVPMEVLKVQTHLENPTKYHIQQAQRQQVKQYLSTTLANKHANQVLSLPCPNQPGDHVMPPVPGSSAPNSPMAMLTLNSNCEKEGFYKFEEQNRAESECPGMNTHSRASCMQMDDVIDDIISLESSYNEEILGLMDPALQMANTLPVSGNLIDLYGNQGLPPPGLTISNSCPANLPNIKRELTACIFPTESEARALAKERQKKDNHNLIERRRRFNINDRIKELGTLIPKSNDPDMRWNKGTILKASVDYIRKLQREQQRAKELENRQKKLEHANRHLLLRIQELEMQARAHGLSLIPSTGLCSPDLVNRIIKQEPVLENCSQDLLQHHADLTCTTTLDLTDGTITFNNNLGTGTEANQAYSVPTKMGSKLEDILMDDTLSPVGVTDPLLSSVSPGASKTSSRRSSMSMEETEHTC
GPR151 conf act – human GPR151 activation, confirmation screen | 6,700 tested, under 10 active | GPR151 PathHunter beta-arrestin cells, luminescence, 90 min; % of EA-reagent control over plate median | shares compounds with GPR151 ag | activation, % at 11.2 µM;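 active = mean percent activation across replicates above the confirmation screen cutoff of 4.91%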
GPR119 ag – GPR119 activation, counter-screen for GPR151 activators | shares compounds with GPR151 ag | GPR119 PathHunter beta-arrestin cells, luminescence, 90 min; 0 = compound-well median, 100 = enzyme-acceptor control | activation, % at 11.2 µM | 6,700 tested, 0.3% active | AID 1508611;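 active = mean percent activation in the counterscreen above 29.09%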;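 note: counterscreen on off-target GPR119 to flag nonselective hits from the GPR151 activator screen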
A number is an active result; - = inactive; . = no result shown.

SMILES | TEAD-YAP inh | GPR151 ag | FBW7 act | MITF inh | GPR151 conf act | GPR119 ag
CS(=O)(=O)c1ccccc1CN1CCC(NCCc2cnc[nH]2)CC1 | - | - | - | - | . | .
CCN1C(=O)N/C(=C/c2cn(CC(=O)Nc3ccccc3)c3ccccc23)C1=O | - | - | - | - | . | .
O=C(COc1ccccc1Cl)N/N=C/c1ccc(F)cc1 | - | - | - | - | . | .
O=C(Nc1ccccc1C(F)(F)F)N[C@H]1C[C@H]2C(=O)N[C@@H](CO)C(=O)N2C1 | - | - | - | - | . | .
CC(=O)Nc1ccc(S(=O)(=O)n2c(SCc3cccc(F)c3)nc3ccccc32)cc1Cl | - | - | - | - | . | .
CC(=O)Nc1nc(-c2ccc3c(c2)CCO3)cs1 | - | - | - | - | . | .
CCCN1CCN(S(=O)(=O)c2cc3c(cc2C)NC(=O)CO3)CC1 | - | - | - | - | . | .
O=C(CCC(=O)Nc1ccc(Br)cc1)N/N=C/c1cccs1 | - | 6.0 | - | - | - | -
COC(=O)c1c(NC(=S)N2CCN(S(C)(=O)=O)CC2)sc2c1CCCCCC2 | - | 6.7 | - | - | - | -
COc1ccc(-c2nnc3sc(NC(=O)C(C)C)nn23)cc1OC | - | 14 | - | - | - | -
COc1ccc(OC)c(NC(=O)CCNS(=O)(=O)c2ccc3c(c2)oc(=O)n3C)c1 | - | 5.1 | - | - | - | -
CCOc1ccc(NC(=O)N2CCC(Cn3cnc4cc(C)c(C)cc43)CC2)cc1 | - | 5.8 | - | - | - | -
O=C1NC(=O)c2cc([N+](=O)[O-])c(Oc3ccc(F)cc3F)cc21 | - | - | - | - | . | .
O=C(CSc1nnc2ccc(-c3ccc(Cl)cc3)nn12)N1CCCc2ccccc21 | - | - | - | - | . | .
N#CCCN(N)C(=S)Nc1ccc(Cl)cc1 | - | - | - | - | . | .
O=C(CCCC(=O)N(CC(=O)NC1CCCCC1)CC1CCCO1)Nc1ccccn1 (stereo not drawn) | - | 8.7 | - | - | - | -
Cc1ccc(/C(N)=N/OC(=O)CCc2ccccc2)cc1 | - | 5.0 | - | - | - | -
CC(C(=O)Nc1ccc(Br)cn1)N1Cc2ccccc2C1=O (stereo not drawn) | 84.7 | 7.2 | - | - | - | -
COc1ccc(OC)c(C2=NOC(C(=O)NCc3cccnc3)C2)c1 (stereo not drawn) | - | 6.3 | - | - | - | -
CCC(=O)Nc1ccc(NC(=O)/C=C/c2cc(Br)ccc2OC)cc1 | - | 9.6 | - | - | - | -
Brc1cccc(-c2nnc(CN3CCN(Cc4ccccc4)CC3)o2)c1 | - | 6.0 | - | - | - | -
O=C1C2C3C=CC(C3)C2C(=O)N1c1ccc(Oc2ccccc2)cc1 (stereo not drawn) | - | - | - | - | . | .
CS(=O)(=O)N(CC(=O)NC1CC1)c1ccc(F)c(Cl)c1 | - | 5.6 | - | - | - | -
CC(C)NC(=O)Cn1nnc(-c2ccc(F)cc2)n1 | - | - | - | - | . | .
CC(=O)c1ccc(N2CCN(C(=O)Nc3cccc(F)c3)CC2)cc1 | - | 11 | - | - | - | -
SMILES | TEAD-YAP inh | GPR151 ag | FBW7 act | MITF inh | GPR151 conf act | GPR119 ag
Cc1c(N2C(=O)CS/C2=N\N=C2/C(=O)Nc3ccccc32)c(=O)n(-c2ccccc2)n1C | - | - | - | - | . | .
CCOC(=O)N1CCc2c(sc(NC(=O)c3ccc(Br)s3)c2C#N)C1 | - | 9.1 | - | - | - | -
CC[n+]1c(/C=C2\Sc3ccc(C)cc3N2CCO)ccc2ccccc21 | 80 | 5.4 | - | - | - | -
CCOC(=O)c1c(NC(=O)CC)sc2c1CCCC2 | - | 5.1 | - | - | - | -
CCOc1ccc(OCc2ccc(C(=O)N/N=C(\C)c3cccnc3)cc2)cc1 | - | - | - | - | . | .
COc1cc(=O)n2c(c1C(=O)NCc1ccsc1)CCN(C(=O)c1nonc1C)CC2 | - | 10 | - | - | - | -
CCC(CC)NC(=O)COC(=O)c1cc(OC)c(OC)cc1[N+](=O)[O-] | - | 5.0 | - | - | - | -
CCCC[C@H](C)C[C@H](O)/C=C/[C@H]1[C@H](O)CC(=O)[C@@H]1CCCCC(CC(=O)O)OC (stereo partly drawn) | . | - | . | - | . | .
CCC1CCCCN1C(=O)CSc1nc2nc(C)c(Cc3ccccc3C)c(C)n2n1 (stereo not drawn) | - | 5.2 | - | - | - | -
O=C(Nc1ccc(N2CCOCC2)cc1)c1ccnc(N2CCOCC2)c1 | - | 5.5 | - | - | - | -
CN(C(=O)CN1C(=O)COc2c1cc(Cl)c1cccnc21)C1CCCCC1 | - | - | - | - | . | .
CCOc1ccccc1C1C(C(=O)OC(C)C)=C(C)NC2=C1C(=O)C(C(=O)OC)C(C)C2 (stereo not drawn) | - | - | - | - | . | .
COc1nc(NCCN(C(C)C)C(C)C)nc(-c2ccccc2)n1 | - | - | - | - | . | .
C=CCNC(=O)CSc1nc(O)c(C(C)C)c(=O)[nH]1 | - | - | - | - | . | .
O=C(CS(=O)(=O)c1ccccc1)NCc1ccc2c(c1)OCO2 | - | 5.1 | - | - | - | -
Cc1nc2c(C(=O)O)cnn2c(C)c1Cc1ccc(Cl)cc1 | - | 5.8 | - | - | - | -
CCC(C)c1ccccc1OCC(O)CNC1CCCC1 (stereo not drawn) | - | - | - | - | . | .
O=C1N2CN(C(c3ccccc3)c3ccccc3)CN=C2SC1(CO)CO | - | 7.7 | - | - | - | -
Cn1c(=O)c2c(SCC(=O)c3ccccc3)nc(-c3ccccc3F)nc2n(C)c1=O | - | - | - | - | . | .
CCN1/C(=C/c2ccc3cc(OC)ccc3[n+]2CC)Sc2cc(C)c(C)cc21 | 67 | 11 | - | - | - | -
O=C(Nc1cccc([N+](=O)[O-])c1)c1cccc(S(=O)(=O)NCc2ccccc2)c1 | - | - | - | - | . | .
Cc1ccc(S(=O)(=O)c2nc(NCCN(C)C)sc2Cl)cc1 | - | 5.2 | - | - | - | -
COc1ccc(-c2nc(NCc3cccnc3)c3ncn(C(C)C)c3n2)cc1 | - | - | - | - | . | .
Cc1ccc(Nc2ccc3nonc3c2[N+](=O)[O-])cc1C | - | - | - | - | . | .
CCOC(=O)CNc1c(-c2ccc(OC)c(O)c2)nc2ccc(C)cn12 | - | 5.5 | - | - | - | -
SMILES | TEAD-YAP inh | GPR151 ag | FBW7 act | MITF inh | GPR151 conf act | GPR119 ag
COc1ccc(C2C(C#N)=C(N)N(c3ccc(OC)cc3)C3=C2C(=O)CCC3)cc1 (stereo not drawn) | - | - | - | - | . | .
COCCN1C(=O)/C(=C\c2cc(C)n(-c3ccc(Cl)cc3)c2C)C(C(=O)OC)=C1C | - | - | - | - | . | .
O=C(CCC(=O)c1ccc(Br)cc1)Nc1cccnc1 | - | - | - | - | . | .
CCOC(=O)c1c(NC(=O)CSc2nnc(CNC(=O)c3cccc(F)c3)n2-c2ccc([N+](=O)[O-])cc2)sc2c1CCCCC2 | - | 5.5 | - | - | - | -
O=C(c1ccc(SCc2cccnc2)c([N+](=O)[O-])c1)N1CCCC1 | - | - | - | - | . | .
c1cncc(-c2cc(NCc3ccco3)nc(-c3ccncc3)n2)c1 | - | 5.1 | - | - | - | -
O=C(C1CCCO1)N(c1ccc(Cl)cc1)C1C=CS(=O)(=O)C1 (stereo not drawn) | - | 9.6 | - | - | - | -
COc1ccc(S(=O)(=O)N(CC(=O)Nc2ccc(CC#N)cc2)c2ccc(Cl)cc2)cc1 | - | - | - | - | . | .
